In PubChem BioAssay AID463173 (ICCB-Longwood Screening Facility, Harvard Medical School, 2010) one finds survival data, which are given here for 25 compounds.

In all, about 52,000 compounds went through this assay and about 4,300 (8.3%) were called active. Cut-off read from the data, not from the text of the source: active = survival mostly below about 52% (no sharp cut-off); inactive = mostly above about 56%. For the sample, actives were picked, then their nearest neighbours and some compounds at random.

This assay relates to DeltatarO mutant. Nature of the assay: growth inhibition of S. aureus wild type versus tarO mutant, primary screen, teichoic acid synthesis inhibitors, RN4220, OD600 (AID 463173). The conditions noted are these: OD600, 18 h, active compounds read low, screened at 18.75 µg/mL (by protocol).
For `Cc1ccc(-c2ccc(=O)n(Cc3ccc(F)cc3)n2)cc1`, the survival is 50% (inactive). To `COc1cccc(C(=O)NCC(c2ccc3c(c2)OCO3)N2CCN(C)CC2)c1` (stereo not given) belongs 112% (inactive); to `COc1ccc(Nc2c3c(nc4ccc(NC(=O)/C=C/c5cccc(OC)c5OC)cc24)CCCC3)cc1OC`, 66% (inactive). With `CCNC(=O)CC1C(=O)N(c2ccccc2)C(=O)N1Cc1ccc(F)cc1` (stereo not given) the figure was 74% (inactive). To `COc1ccccc1Nc1nn2c(=O)c3ccc(C(=O)N4CCC(C)CC4)cc3nc2s1` belongs 52% (active); to `Cc1cc(F)ccc1NC(=O)CN1C(=O)CCc2cc(S(=O)(=O)N3CCOCC3)ccc21`, 76% (inactive). In the case of `COc1ccc(-n2cnc3cc(C(=O)NC4CCCCCC4)ccc32)cc1`, the survival was 117% (inactive). Consider `CCc1ccc(N2CC(c3nc4ccccc4n3Cc3ccccc3C)CC2=O)cc1` (stereo not given), for which the survival was 52% (active). With `COc1cc(C2c3c(-c4cc(C)ccc4O)n[nH]c3C(=O)N2Cc2cccnc2)cc(OC)c1OC` (stereo not given) the figure was 83% (inactive).

On to `CC1=C(c2ccc(C)cc2)S(=O)(=O)NC1=NCCCN1CCN(c2ccc(F)cc2)CC1`, for which the survival is 69% (inactive).

On to `CCN1CCSc2ccc(C(=O)NCc3cccc(Br)c3)cc21`, for which the survival is 46% (active). With `CCCSc1ncc(Cl)c(C(=O)NCc2ccc(OC)cc2)n1` the figure was 52% (inactive); with `COc1ccc2c(c1)CC(C(=O)NCCCN1CCN(c3ccccc3F)CC1)CO2` (stereo not given), 87% (inactive); with `CCN(C(=O)c1cn(-c2ccc(OC)cc2)c(=O)c2ccccc12)c1cccc(Cl)c1`, 103% (inactive).

Consider `Cc1ccc(-c2cn3c(n2)sc2cc(C(=O)NCc4cccs4)ccc23)cc1`, for which the survival was 78% (inactive). As to `N#Cc1cnc(SCCc2ccccc2)nc1N`, the survival is 81% (inactive). With `COc1ccc(OC)c(-c2noc(N3CCN(c4cccc(C(F)(F)F)c4)CC3)n2)c1` the figure was 124% (inactive); with `O=C(c1cc2ccc3cccnc3c2[nH]1)N1CCN(c2ccccc2)CC1`, 75% (inactive). With `Cc1cc(C)cc(NC(=O)Cc2noc3ccccc23)c1` the figure was 54% (active). Take `COc1ccccc1CNC(=O)C(C)n1ccc2cc(S(=O)(=O)N3CCCC3)ccc21` (stereo not given): the survival is 81% (inactive). To `Clc1ccc(-c2nnn3c2nc(NCc2ccc4c(c2)OCO4)c2ccccc23)cc1` belongs 59% (inactive). With `O=S(=O)(NCCc1ccc(Cl)cc1)c1ccc(N2CCCCS2(=O)=O)cc1` the figure was 93% (inactive); with `O=C(Nc1ccc(Br)cc1)C1CCCN(S(=O)(=O)c2ccc(Br)s2)C1` (stereo not given), 82% (inactive); with `Cc1ccc(NC(=O)CSc2nc3nc(C)c(Cc4ccccc4)c(C)n3n2)cc1`, 60% (inactive). With `CC(C)(C)C(=O)CNS(=O)(=O)c1ccc(S(=O)(=O)NC2CCCCC2)cc1` the figure was 79% (inactive).
